# From the supplement of paper PMC6555819
# Experiments:
# Assay in all cases: PBM binding z-score (relative to random genomic background probes); higher = stronger binding; sequences stand for … in GC…GCGATTGACAGCGTAGAATGAAGG
# [1] = test system: FXR:RXRa (NR concentration 270 nM, RXRa partner concentration 90 nM)
# Method in brief: (§1)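 Random background probes are the reference for binding z-scores. These scores derive from regression-normalized fluorescence on custom Agilent 4×180K protein-binding microarrays incubated 1 h with ligand-free nuclear receptor dimers. Binding was detected with antibodies against each partner (one per run).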
# [2] = test system: LXRa:RXRa (NR concentration 270 nM, RXRa partner concentration 90 nM)
# Method in brief: as §1
# [3] = test system: LXRa homodimer (NR concentration 270 nM)
# Method in brief: as §1
# [4] = test system: LXRb:RXRa (NR concentration 270 nM, RXRa partner concentration 90 nM)
# Method in brief: as §1
# [5] = test system: LXRb homodimer (NR concentration 270 nM)
# Method in brief: as §1
# [6] = test system: PPARa:RXRa (NR concentration 270 nM, RXRa partner concentration 90 nM)
# Method in brief: as §1
# [7] = test system: PPARg:RXRa (NR concentration 180 nM, RXRa partner concentration 90 nM)
# Method in brief: as §1
# [8] = test system: PPARg:RXRa 270nM:90nM, anti-RXR (NR concentration 270 nM, RXRa partner concentration 90 nM)
# Method in brief: as §1
# [9] = test system: PPARg:RXRa 30nM:10nM, anti-RXR (NR concentration 30 nM, RXRa partner concentration 10 nM)
# Method in brief: as §1
# [10] = test system: PPARg:RXRa 90nM:30nM, anti-RXR (NR concentration 90 nM, RXRa partner concentration 30 nM)
# Method in brief: as §1
# [11] = test system: PPARg:RXRa DBDmut IVT, anti-RXR (DBD mutation: RXRa K156A/R161A, NR concentration 270 nM, RXRa partner concentration 90 nM)
# Method in brief: as §1
# [12] = test system: PPARg:RXRa IVT, anti-PPARg (NR concentration 270 nM, RXRa partner concentration 90 nM)
# Method in brief: as §1
# [13] = test system: PPARg DBDmut:RXRa IVT, anti-PPARg (DBD mutation: PPARg1 K132A/R137A, NR concentration 270 nM, RXRa partner concentration 90 nM)
# Method in brief: as §1
# [14] = test system: PPARg DBDmut IVT, anti-PPARg (DBD mutation: PPARg1 K132A/R137A, NR concentration 270 nM)
# Method in brief: as §1
# [15] = test system: PPARg homodimer (NR concentration 180 nM)
# Method in brief: as §1
# [16] = test system: PXR:RXRa (NR concentration 270 nM, RXRa partner concentration 90 nM)
# Method in brief: as §1
# [17] = test system: PXR homodimer (NR concentration 270 nM)
# Method in brief: as §1
# [18] = test system: RARa:RXR (NR concentration 270 nM, RXRa partner concentration 90 nM)
# Method in brief: as §1
# [19] = test system: RARa homodimer (NR concentration 270 nM)
# Method in brief: as §1
# [20] = test system: RARb:RXRa (NR concentration 270 nM, RXRa partner concentration 90 nM)
# Method in brief: as §1
Sequence,PBM binding z-score [1],PBM binding z-score [2],PBM binding z-score [3],PBM binding z-score [4],PBM binding z-score [5],PBM binding z-score [6],PBM binding z-score [7],PBM binding z-score [8],PBM binding z-score [9],PBM binding z-score [10],PBM binding z-score [11],PBM binding z-score [12],PBM binding z-score [13],PBM binding z-score [14],PBM binding z-score [15],PBM binding z-score [16],PBM binding z-score [17],PBM binding z-score [18],PBM binding z-score [19],PBM binding z-score [20]
CCAGACAGGTGAAAAGGTAACTCAGCCTCGATTA,0.33,0.666,-0.0851,0.744,-0.438,2.09,1.27,2.24,0.682,1.77,1.6,1.25,-0.262,-0.729,1.18,0.509,0.481,1.45,1.21,1.43
AGAACGAGGGCAATGAGTAGATAGCACGGGTGGC,0.288,0.27,-0.537,-0.239,-0.59,1.49,1.6,1.05,0.241,0.733,2.9,2.75,0.5,-0.201,0.383,0.323,0.226,0.413,0.137,2
ACTAGTTGGTCAGCTGAGATCACACACAATTCGG,-0.123,-0.166,-0.172,0.118,0.186,-0.138,0.977,0.171,0.202,0.195,0.753,0.741,1.02,0.509,-0.286,0.0807,-0.161,0.321,0.12,0.946
TCATATAGGTAAACGCTAGGTGAAAGTCCGATCT,1.11,0.968,0.15,0.833,-0.0724,1.7,1.29,2.43,3.95,3.34,4.49,3.57,1.38,1.29,0.646,0.584,0.4,1.13,0.619,0.474
TCTTGTAGATCAGCAGGTTAAGGAAGCTGGCCAA,0.249,0.362,-0.204,0.224,-0.678,0.814,-0.515,1.47,2.53,2.02,1.63,0.577,-1.02,-0.0477,-0.0347,0.121,-0.363,0.277,-0.25,0.316
GGATCGAGGGCAAGTTGATAGCAGAGTTTGATGG,0.982,0.317,-0.184,0.122,0.0808,1.42,0.962,0.758,0.0505,0.387,3.34,2.56,-0.16,-0.137,1.07,0.76,0.825,0.165,0.158,2.49
AGAATGAGGTTACCAAACATCAGGGAAACGCTTG,2.02,2,-0.389,1.31,-0.323,3.21,2.42,2.19,1.04,1.8,4,3.04,1.44,0.505,0.76,0.954,-0.13,1.59,-0.309,1.82
AGAACGAGGGCACGCTGAGTTCATAGCAGAGTAG,2.2,3.15,1.02,1.45,-0.593,3.12,2.52,2.43,0.373,1.47,3.84,3.89,0.826,-0.0454,1.16,5.94,10.4,2.94,-0.449,3.2
ATCGAAAGGTCGTGAGGTGAGTGTACAGAAAGGC,4.91,4.05,0.411,3.06,0.507,4.99,3.61,4.47,1.35,3.32,0.429,2.63,1.08,0.59,1.74,3.17,0.525,3.97,1.08,4.04
GCTGATAGGTCAGGTTGGTCAGCTAACGGGTACG,2.43,2.19,-0.0156,1.67,0.114,2.71,0.952,1.4,-0.0509,0.754,1.74,1.49,-0.568,-0.567,1.32,1.25,-0.432,2.23,-0.0849,3.8
TCTGCTAGGTCAACGATTGTCAGCTAATCTGCTA,2.81,1.94,-0.0951,1.4,-0.279,2.93,2.43,2.93,1.9,2.36,4.14,4.13,0.817,0.395,0.734,1.19,-0.478,1.86,-1.01,4.03
TCATATAGGTAAATGCTAGGTGAAAGTGCGATCT,1.14,1.17,0.315,0.829,0.24,1.87,1.89,3.48,3.99,3.81,4.06,3.13,0.822,0.878,1.41,0.653,0.401,1.12,1.15,0.649
CCCTACGGGTCACTGACAGGTTATAGCATTTGGA,5.12,4.24,0.501,3.53,-0.128,5.1,3.55,3.77,0.787,2.43,0.759,2.29,-0.15,-0.444,2.79,3.54,0.381,4.28,1.02,4.02
CGTCCAAGGTCAATGCTAGGTCAGTGAGAGCATT,6.44,5.68,2.93,4.16,0.966,5.13,4.1,4.72,2.14,3.48,3.49,4.04,0.572,-0.0566,6.21,5.05,2.93,6.05,1.51,5.23
CTCGAAAGGTCGGTTGAAGTGAGTATACGGATAA,1.48,1.58,-0.00237,1.54,0.166,2.45,0.257,1.02,0.428,0.796,-0.0991,0.86,0.362,0.582,0.716,1.17,0.13,1.38,0.453,3
TCTTGTAGATCAAAGGATAAGAAAGCCGAAGCCT,0.762,0.274,-0.116,-0.287,-0.528,0.671,1.13,3.36,3.43,3.38,1.75,0.245,0.639,-0.158,0.25,-0.0029,-0.483,-0.193,0.315,-0.125
TGAATGAGGTTATAAGCTCAGGGAACGTTGCAAA,1.24,0.975,-0.535,1.01,-0.391,2.67,0.877,2.07,0.7,1.54,1.28,1.28,0.166,0.543,-0.0591,0.55,-0.553,1.26,-1.17,1.04
TCAATGAGGTTAAAGATCAGGGAACGTGGCGTCG,3.28,2.48,-0.228,1.66,0.0519,4.25,5.03,5.65,5.03,5.65,2.63,2.57,0.383,0.398,0.433,1.83,-0.0283,3.15,0.278,2.04
TCTGCTAGGTTAGTTGGTCAGCTAACGAGCTGCC,-0.522,-0.402,-0.882,-0.708,-0.0822,0.052,-0.648,0.707,0.944,0.973,1.37,1.5,-0.266,-0.918,-1.12,-0.398,-1.1,-0.512,-1.39,0.525
CCTAGCAGGCCAATCTGGTTCACTCAAGGCTTGA,-0.121,0.131,-0.596,-0.16,-0.887,0.0157,-0.419,-0.488,-0.776,-0.865,1.85,0.21,-1.28,-0.685,-0.281,0.784,-0.545,0.161,-0.882,0.201
CCAGACAGGTAAAAGGTAACTCAGTCTGGTACGC,-0.0774,0.12,-0.25,0.125,-0.535,2.14,3.01,3.82,2.27,3.94,0.377,0.821,-0.535,-0.566,0.614,0.265,0.0427,0.712,0.346,0.382
ACAGACAGGTTATGAAGGTAACTCAGGCTATCAT,0.409,0.85,0.14,0.672,0.2,1.21,0.876,0.402,-0.0537,0.403,0.3,0.659,0.714,0.581,0.432,0.377,0.271,0.863,0.217,0.899
GATACAGGGTCAAGGCCACAGTACGCGTATTGAT,6.86,4.11,0.0617,3.76,-0.0921,5.98,6.37,5.82,2.54,4.69,2.24,4.31,0.644,0.508,2.25,4.14,0.451,4.64,0.787,4.67
ACTAGCAGGCCAAGTTTCGGTCACTCAAACAAAG,-0.253,-0.249,0.38,-0.133,-0.471,-0.0764,-0.26,-0.531,-0.703,-0.73,0.73,0.753,-0.762,-0.738,-0.0877,-0.355,-0.0865,0.0207,-0.205,1.56
CCTCGGAGGACAACAGGAGGTAAGAGCTGCCAGA,0.127,-0.463,-0.208,-0.701,-0.983,-0.345,0.154,-0.624,-0.764,-0.831,-0.141,-0.621,-1.15,-1.44,0.0253,-0.402,-0.651,-0.0361,0.0272,0.846
TTACCAAGGTGTAGGTCGTTGATCCCTCTGTAGA,0.674,1.15,0.0593,0.801,-0.638,0.814,-0.0136,1.68,0.61,1.52,-0.191,0.759,-0.595,0.0644,0.0452,0.444,-0.501,0.688,-0.329,0.379
AGAACGAGGGCAATAAGTTGATAGCACGGGTGGC,0.456,0.268,-0.278,-0.143,-0.518,1.24,1.44,0.893,0.0758,0.217,3.47,2.3,0.463,-0.691,0.0949,1.09,3.39,0.217,0.04,1.84
AGAACGAGTGCAATGAGTTGATAGCACGGGTGGC,-0.597,-0.443,-0.783,-0.585,-1.04,-0.17,0.712,-0.327,-0.239,-0.508,-0.425,-0.173,-0.0779,-0.15,-0.623,1.9,7.51,-0.248,-1.04,0.212
GATATAGGGTCAAGGCCAGAGTACGCGTATTGAT,7.01,4.58,0.271,3.91,0.188,5.82,6.29,6.2,3.04,5.65,4,4.64,1.73,1.98,3.01,4.14,0.146,4.91,1.13,4.62
